# Data from PubChem BioAssay AID1851 (National Center for Advancing Translational Sciences (NCATS), 2009).
# About 5,800 (36%) of roughly 16,000 compounds were called active. Another 23% or so got no clear call; they are omitted. The list shows a part of the results. A number with no mark means an inactive call. Calls come from the whole dose curve; as a rule, active = well fitted curve in the direction sought with a large enough effect; inconclusive = small, poorly fitted or top-dose-only effect, or effect the other way; inactive = no such curve, though single readings can be large or run the other way.
# Molecular target: Cytochrome P450 2C19 (Homo sapiens) (UniProt P33261)
# Sequence (P33261 whole entry, looked up): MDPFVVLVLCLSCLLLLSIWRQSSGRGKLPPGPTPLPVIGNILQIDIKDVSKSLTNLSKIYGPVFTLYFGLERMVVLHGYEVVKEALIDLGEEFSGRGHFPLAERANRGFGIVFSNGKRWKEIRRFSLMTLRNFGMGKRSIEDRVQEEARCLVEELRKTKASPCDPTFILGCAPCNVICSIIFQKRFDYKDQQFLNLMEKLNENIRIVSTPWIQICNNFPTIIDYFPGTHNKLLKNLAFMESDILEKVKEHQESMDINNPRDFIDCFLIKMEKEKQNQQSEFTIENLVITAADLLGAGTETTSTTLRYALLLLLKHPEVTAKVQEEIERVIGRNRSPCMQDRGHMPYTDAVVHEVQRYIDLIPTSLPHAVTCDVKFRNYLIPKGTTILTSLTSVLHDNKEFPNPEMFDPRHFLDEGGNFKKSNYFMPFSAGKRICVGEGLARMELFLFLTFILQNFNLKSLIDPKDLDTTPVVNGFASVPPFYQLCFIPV
# Test: Cytochrome panel assay with activity outcomes
# Conditions: recombinant CYP, pro-luciferin dealkylation, luminescence, p450-cyp2c19; series mostly up to 57.1 µM
# % is set by controls: 0 for no effect and ±100 for the full control effect.
Structure (SMILES),AC50,"activity, negative = inhibition"
C[C@@H](C(=O)Nc1ccc2ccccc2c1)[C@@H]1C[C@@]1(C)[C@@H](NC(=O)OCc1ccccc1)c1ccccc1,3.16 µM (active),
CN(C)/C=N/c1ncc(C(=O)c2ccc3ccccc3c2)s1,14.1 µM (active),
COCCNc1ccnc(-c2ccccc2CN(C)C)n1,inactive,
COc1cc2c(cc1NC(=O)c1cc(-c3cccnc3)nc3ccc(C)cc13)oc1ccccc12,3.55 µM (active),
CC(=O)c1cnc2c(C(=O)O)cnn2c1C,inactive,
COc1ccc(/C=N/Nc2snc(SC)c2C#N)cc1OC,5.01 µM (active),
CC1=C(C(=O)OCc2ccccc2)C(c2ccc([N+](=O)[O-])cc2)NC(=O)N1CCCCCC(=O)O (stereo unspecified),inactive,
CO[C@]1(NC(=O)Cc2cccs2)C(=O)N2C(C(=O)O)=C(COC(N)=O)CS[C@H]21,inactive,
CCCn1nc2cc(C(=O)NCCCCc3ccccc3)ccc2c1OCC,6.31 µM (active),
Cc1cc(NC(=O)CSc2nc3ccsc3c(=O)n2Cc2ccccn2)n[nH]1,15.8 µM (active),
Cn1c(=O)c(-c2ccc(F)c(F)c2)nc2cncnc21,inactive,
CC(=O)Nc1ccc(S(=O)(=O)NC2(C(F)(F)F)NC(=O)N(c3ccc(Cl)cc3)C2=O)cc1 (stereo unspecified),inactive,
CC(C)c1ccc2nc3sc(C(=O)N4CCc5ccccc5C4)c(N)c3cc2c1,3.55 µM (active),
O=C(C[C@@H](c1ccccc1)N1CCCCC1)c1ccccc1,2.51 µM (active),
Cc1cccc(CNc2ncnc3ccc(-c4ccc5c(c4)OCO5)cc23)c1,5.01 µM (active),
CCCC1(C(=O)OC)C=C2C(=C(c3ccccc3)C(=O)C2C)CN1 (stereo unspecified),7.94 µM (active),
c1cn(-c2ncnc3ccc(-c4ccoc4)cc23)cn1,10 µM (active),
Cc1c(C(=O)NC2CCCc3ccccc32)oc2ccc(S(=O)(=O)N3CCOCC3)cc12 (stereo unspecified),11.2 µM (active),
CO[C@H]1COC(=O)C/C=C\[C@H](C)[C@@H](OC)COC(=O)[C@H](C)COC(=O)C/C=C\[C@@H]1C,,9.22% [at 11.4 µM]
O=C(Nc1ccccc1N1CCN(C(=O)c2ccccc2)CC1)c1cc(Br)ccc1Cl,3.16 µM (active),
CO[C@@H]1/C=C\CC(=O)N[C@@H](C)C(=O)OC[C@@H](OC)[C@H](C)CCCC(=O)OC[C@H]1C,,-3.19% [at 11.4 µM]
NC[C@H]1O[C@H](n2cnc3c(N)ncnc32)C[C@@H]1O,,7.59% [at 11.4 µM]
O=C(O)C[C@H](Cc1ccccc1)C(=O)O,,-9.67% [at 11.4 µM]
CC(C)C(=O)Nc1ccc(C(=O)NNC(=O)CCCOc2ccc(Cl)cc2Cl)cc1,4.47 µM (active),

Structure (SMILES),AC50,"activity, negative = inhibition"
COc1cc(CNCc2cccs2)cc(Br)c1OC,2.51 µM (active),
C=CCn1cc(/C=N\NC(=O)c2cc3c(ccc4ccccc43)o2)c2ccccc21,4.47 µM (active),
CNC(=O)c1sc(SC)cc1-c1ccc(Cl)cc1,0.0562 µM (active),
CN(C)S(=O)(=O)c1ccc(NC(=O)COC(=O)c2ccccn2)cc1,inactive,
Cc1cccc(C)c1OC1(c2ccccc2)OC(=O)c2ccccc21 (stereo unspecified),0.251 µM (active),
COCc1nnc(NC(=O)CSc2ccc(C)cc2)s1,3.55 µM (active),
C[C@@H]1Cc2ccccc2N1NC(=O)c1ccc(Cl)c(S(N)=O)c1 (stereo partly specified),inactive,
c1ccc(C(CCN2CC3CCC(CC3)C2)c2ccccc2)cc1,,21% [at 11.4 µM]
CCS(=O)(=O)N1CCC(C(=O)NCCCN2CCCC2)CC1,inactive,
COC(=O)[C@@]1(Cc2ccccc2)[C@H]2c3cc(C(=O)N4CCCC4)n(Cc4ccsc4Br)c3C[C@H]2CN1C(=O)c1ccccc1,2.51 µM (active),
O=C(N/N=C/c1ccccn1)c1ccco1,inactive,
Cc1ccnc2nc(C(=O)OCC(=O)Nc3ccc4c(c3)OC(F)(F)O4)nn12,inactive,
CSc1n[nH]c(-c2sccc2OCc2ccc(C)cc2)n1,1.12 µM (active),
CCOc1ccc(NC(=O)c2ccc(Br)o2)c([N+](=O)[O-])c1,inactive,
COc1ccc([C@@H](C)c2cc3c(cc2O)OCO3)cc1,0.1 µM (active),
CC(C)=CCC/C(C)=C/CO/N=C1/C[C@@H](O)[C@@H](O)[C@@H]2[C@@H]3C(=O)N(C4CCCCC4)C(=O)[C@H]3CC[C@@H]12,,-41.2% [at 11.4 µM]
COC(=O)C1=C(C)Nc2ncnn2C1c1cccnc1 (stereo unspecified),inactive,
COc1ccc(S(=O)(=O)n2ccc(-c3cnc(-c4ccccc4)s3)n2)cc1,1.58 µM (active),
N#CC(c1ccc(Cl)cc1)c1nc2ccccc2nc1C(F)(F)F (stereo unspecified),0.562 µM (active),
Cc1ccccc1-c1cc(Nc2ccc(F)cc2)ncn1,0.631 µM (active),
CC(C)c1cccc2nc3c(c([Si](C)(C)C)c12)Cn1c-3cccc1=O,inactive,
c1ccc2c(Nc3ccncc3)nc(-c3ccoc3)nc2c1,20 µM (active),
CCCC/C=C/C(NC(=O)c1ccco1)c1ccccc1 (stereo unspecified),15.8 µM (active),
C=CCSc1nc2c(sc3nc(C)cc(C)c32)c(=O)[nH]1,6.31 µM (active),

Structure (SMILES),AC50,"activity, negative = inhibition"
COc1ccc(CN(C(=O)Cc2cccs2)C(C(=O)NC2CCCC2)c2ccncc2)cc1 (stereo unspecified),1.78 µM (active),
CN(C)c1ncc2nc(-c3cc(F)cc(F)c3)c(=O)n(CCc3ccccc3)c2n1,inactive,
Nc1nc(Cl)cc(N2CCOCC2)n1,inactive,
O=C(Nc1cc(Sc2ccccn2)cc([N+](=O)[O-])c1)c1ccc(Cl)cc1,3.16 µM (active),
Cc1cccc(N2CCN(C(=O)CCCn3c(=S)[nH]c4cc5c(cc4c3=O)OCO5)CC2)c1C,2.82 µM (active),
COc1ccc(CCN(C)Cc2ccc(OCc3ccccc3)c(OC)c2)cc1OC,inactive,
O=S(=O)(c1cccc2c(Cl)cccc12)N1CCCNCC1,inactive,
O=C(Nc1ccc2ccccc2c1)[C@@H]1C[C@H]1[C@@H](NP(=O)(c1ccccc1)c1ccccc1)c1ccccc1,inactive,
CCn1c(COc2ccccc2)nnc1SCC(=O)Nc1cc(OC)ccc1OC,2.82 µM (active),
COc1cccc(-c2nccc(N(C)Cc3ccco3)n2)c1,5.01 µM (active),
CC(=O)c1c(C(C)=O)c(C)n(NC(=O)c2ccncc2)c1C,0.2 µM (active),
C=CCC(NCc1ccco1)c1ccc(OC)cc1 (stereo unspecified),5.01 µM (active),
CN(C)c1ccc(NC(=O)CSc2nc(N)c(C(=O)Nc3ccc(N(C)C)cc3)s2)cc1,11.2 µM (active),
COC(=O)c1cc(OC)c(OC)cc1NC(=O)CSc1ccc(C)cc1,1.78 µM (active),
COc1ccc(C(=O)N2CCC3(CCCN(Cc4ccccc4OC)C3)CC2)cc1,inactive,
CCOC(=O)c1ccc(N/C(=N\S(=O)(=O)c2ccccc2C)c2ccccc2)cc1,7.94 µM (active),
CCN(CC)c1ccc2cc(C(C)=O)c(=O)oc2c1,1.58 µM (active),
CCNC(=S)NNC(=O)CCn1c2ccccc2c2ccccc21,5.01 µM (active),
CN(C)CCn1c(CO)nc2c1c(=O)n(C)c(=O)n2C,,29.8% [at 11.4 µM]
O=C(N/N=C/c1cccc([N+](=O)[O-])c1)c1cc2c(ccc3ccccc32)o1,inactive,
COc1ccc2c(c1)C(=NN)c1cc(OC)ccc1-2,8.91 µM (active),
NC(=O)c1cc[n+](CC2=C(C(=O)O)N3C(=O)[C@@H](NC(=O)[C@H](c4ccccc4)S(=O)(=O)[O-])[C@@H]3SC2)cc1,inactive,
S=C(Nc1cccc(Cl)c1)NC1CCCCC1,7.08 µM (active),
CN1Cc2c(N)cccc2[C@H](c2ccccc2)C1,inactive,

Structure (SMILES),AC50,"activity, negative = inhibition"
Cc1ccc(C(=O)NNC(=O)CSc2nnc3c(n2)[nH]c2ccc(F)cc23)cc1,inactive,
Cc1ccc(-n2c(C)nc3c(cnn3-c3ccc(F)cc3)c2=O)cc1C,22.4 µM (active),
CCCCCCCCCCCCCCC[C@@H](O)[C@@H](N)CO,inactive,
COc1cccc(/C(O)=C2/C(=O)C(=O)N(Cc3cccnc3)C2c2ccco2)c1 (stereo unspecified),14.1 µM (active),
CNCC[C@@H](Oc1ccccc1C)c1ccccc1,inactive,
CCOC(=O)N/N=C/c1ccc(F)cc1,inactive,
Cc1cc(NC(=O)CSc2n[nH]c(-c3cccs3)n2)no1,14.1 µM (active),
CC1(C)Oc2cc(N)c([N+](=O)[O-])cc2O1,10 µM (active),
COc1ccccc1CCn1c(=O)c(-c2cccc(Cl)c2)nc2cncnc21,0.251 µM (active),
Cc1nn(C)c(Cl)c1S(=O)(=O)N[C@@H](c1ccccc1)[C@]1(C)C[C@H]1[C@@H](C)C(=O)Nc1ccc2ccccc2c1,inactive,
O=C1C(O)=C(O)C(=O)C(O)=C1O,,17.6% [at 25.6 µM]
CC[C@@H]1OC(=O)[C@H](C)[C@H](O[C@@H]2C[C@](C)(OC)[C@H](O)[C@H](C)O2)[C@H](C)[C@H](O[C@@H]2O[C@@H](C)C[C@@H](N(C)C)[C@@H]2O)[C@](C)(O)C[C@H](C)C(=O)[C@H](C)[C@H](O)[C@]1(C)O,inactive,
COCCNc1cc(-c2ccccc2C)ncn1,15.8 µM (active),
O=C(O)C1=CCCNC1,inactive,
COc1ccccc1CNS(=O)(=O)c1ccc2[nH]cc(C(=O)O)c(=O)c2c1,inactive,
CC(=O)NCCNc1cc(-c2ccccc2CN(C)C)ncn1,inactive,
CC[C@H](NC(=O)c1c(C)c(-c2ccccc2)nc2ccccc12)c1ccccc1,inactive,
COC(=O)[C@@]1(Cc2ccccc2)[C@H]2c3cc(C(=O)N4CCCC4)n(Cc4cccc5ccccc45)c3C[C@H]2CN1C(=O)c1ccccc1,2.51 µM (active),
Fc1ccccc1OCCCCSc1ncccn1,3.98 µM (active),
Cc1cc(N2CCOCC2)ncc1[N+](=O)[O-],31.6 µM (active),
O=C(Nc1nnc(-c2ccc(Cl)cc2)o1)Nc1ccccc1Cl,inactive,
CCOC(=O)C1=C(C)N=C2c3ccccc3C(=O)C2C1c1ccc(C)cc1 (stereo unspecified),1 µM (active),
CC(C)Oc1cccc(-n2c(CCc3c[nH]c4ccc(Br)cc34)nc3ccccc3c2=O)c1,inactive,
O=C(NC(=S)NNC(=O)c1cccs1)c1ccco1,inactive,
